Data as given in PubChem BioAssay AID463075 (University of Pittsburgh Molecular Library Screening Center, 2010).
Screen size: about 220,000 compounds; about 150 (0.068%) were called active.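 How the source made its calls: active means activation, meaning protection from cell death, of at least 50% relative to plate controls; inactive means activation below 50%.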 Shown is part of a subset that was picked to be rich in actives.

Assay: inhibitors of TNF-alpha triggered necroptosis, primary screen, cell-based, Jurkat FADD-/-, single concentration (AID 463075);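 further: necroptosis triggered by 40 ng/mL TNF-alpha added together with compound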
Conditions: Jurkat FADD-/- TNF necroptosis rescue, ATP luminescence, 24 h; at 10 µM; active compounds read high; 0 = TNF only, 100 = no-TNF cells

Compound | activation (protection from cell death)
CCN1C(=O)/C(=C2/Sc3ccc(OC)cc3N2C)SC1=Nc1ccc(C)cc1 | -1.29% (inactive)
Cc1cccc(N=Nc2c(O)[nH]c3ccc(F)cc23)c1 | 1.19% (inactive)
O=C(NC(=O)N1CCSCC1)c1c(Cl)cccc1Cl | 3.73% (inactive)
Oc1ccccc1C=NC1CCCCC1N=Cc1ccccc1O (stereo unspecified) | 0.233% (inactive)
C=CCOc1c(CNn2cn[nH]c2=S)cccc1OC | -0.439% (inactive)
CCc1cccc(CC)c1NC(=S)Nc1ccc2cn[nH]c2c1 | -5.25% (inactive)
CCCCCCCNc1nc(Cl)nc(NCCO)n1 | 5.58% (inactive)
COc1ccccc1CNC(=O)CN1CCC(n2cnc3cc(F)ccc32)CC1 | 4.48% (inactive)
CCOc1cccc(C(=O)Nc2cnn(Cc3ccccc3)c2)c1 | -1.07% (inactive)
O=C1CC(c2ccccc2)C(=O)N1c1cccc(O)c1 (stereo unspecified) | 52% (active)
CN(C)CCCn1c(SCCN2C(=O)c3ccccc3C2=O)nc2ccccc2c1=O | 0.858% (inactive)
O=[N+]([O-])c1ccc(N/N=C2/CCCCC2c2ccccn2)c([N+](=O)[O-])c1 (stereo unspecified) | 2.74% (inactive)
Cc1n[nH]c(=O)nc1N/N=C/c1cccs1 | -6.4% (inactive)
C=C(C)COc1ccc(-c2nc(N)ncc2-c2ccccc2OC)c(O)c1 | 1.21% (inactive)
Cc1ccc(NC(=O)c2cccs2)cc1S(=O)(=O)N(C)C | 1.75% (inactive)
C=CCNc1nc(N)c(C(=C(C#N)C#N)c2ccccc2)s1 | -6.24% (inactive)
Cc1nnsc1C(=O)NCc1c(F)cccc1Cl | 72.6% (active)
CCn1c(SCC(=O)Nc2sc(C)c(C)c2C#N)nnc1C1CC1 | 4.46% (inactive)
N#CC1(NC(=O)COc2ccc3oc4ccccc4c3c2)CCCCC1 | 1.8% (inactive)
Cc1ccccc1-n1nc(C)c2c1N=C1C(Cl)=CC(Cl)=CN1C2c1ccc(C(=O)O)cc1 (stereo unspecified) | 1.37% (inactive)
FC(F)(F)c1cc(C(F)(F)F)c2ccc(N3CCN(c4ccccc4)CC3)nc2n1 | -0.212% (inactive)
Cc1nonc1C(=O)N/N=C/c1ccc(O)cc1 | 1.53% (inactive)
Cc1cc([N+](=O)[O-])nn1CCCC(=O)Nc1cccnc1Cl | 0.812% (inactive)
CCOC(=O)CN(C(=O)COc1nc(-c2ccccc2)cc(C)c1C#N)c1ccc(F)cc1 | 0.588% (inactive)

Compound | activation (protection from cell death)
CCC1CO/C(=C(\C(=C(Cl)Cl)N2CCOCC2)[N+](=O)[O-])N1 (stereo unspecified) | 0.241% (inactive)
COC(=O)c1ccc(Cc2ccccc2)o1 | 55.2% (active)
Cc1cc([N+](=O)[O-])nn1CC(=O)Nc1ccc(Cc2ccncc2)cc1 | 3.27% (inactive)
COc1ccc(/C(=N\O)c2nccc3cc(OC)c(OC)cc23)cc1OC | 0.543% (inactive)
CCN(CC)c1ccc(C(=O)c2cnc(/N=C/N(C)C)s2)cc1 | 2.87% (inactive)
COc1cc(OC)cc(-c2cc3nc(C4CCN(C(=O)OC(C)(C)C)CC4)cc(=O)n3[nH]2)c1 | 1.03% (inactive)
CN(C(=O)CSc1nc(C2CC2)nc2ccccc12)c1nc(-c2ccccc2)cs1 | 0.753% (inactive)
Cc1cccc(NC(=O)c2nc[nH]c2C(=O)NCC(=O)OCc2ccccc2)c1 | -9.45% (inactive)
COc1ccc(-c2ccc(CCC(=O)O)n2-c2ccc(O)cc2)cc1 | 0.347% (inactive)
O=C(c1cccnc1)N(c1cc2sc(=O)oc2c2ccccc12)S(=O)(=O)c1ccccc1 | -6.46% (inactive)
Cc1csc(Nc2ccc(Cl)cc2)[n+]1-c1ccc(Cl)cc1 | 52.7% (active)
c1ccc(-c2csc(N3CCc4ccccc4C3)n2)cc1 | -3.03% (inactive)
CCOC(=O)/C=c1\s/c(=C\c2ccc(C#N)cc2)c(=O)n1CC(=O)Nc1cccc(C)c1C | 0.5% (inactive)
O=C(O)c1ccccc1-c1ccccc1C(=O)NCc1cccnc1 | 0.395% (inactive)
O=C(CS(=O)(=O)c1ccc(C(F)(F)F)cn1)NNC(=O)c1ccccc1 | -0.488% (inactive)
CCC(C)n1c(-c2cc(OC)c(OC)c(OC)c2)nc2nc3ccccc3nc21 (stereo unspecified) | -16.6% (inactive)
O=c1cc(N2CCCCC2)c(-c2ccccc2)nn1Cc1cccc(F)c1 | -0.813% (inactive)
O=C(CC1C(=O)NCCN1Cc1ccc(-c2ccccc2)cc1)NCc1ccncc1 (stereo unspecified) | 0.134% (inactive)
CCOC(=O)CNC(=O)N1c2ccccc2Sc2ccccc21 | -1.84% (inactive)
CCCc1cc(=S)n2c([nH]c3ccccc32)c1C#N | -1.86% (inactive)
COc1cc2nc(Cl)nc(NCCO)c2cc1OC | -0.0465% (inactive)
CCCCS(=O)c1snnc1C (stereo unspecified) | -0.406% (inactive)
COc1cccc(CC(=O)N2CCCC(CCC(=O)N3CCN(c4ccccn4)CC3)C2)c1 (stereo unspecified) | 2.68% (inactive)
CN(C(=O)c1c(Cl)cnn1C)C12CC3CC(CC(C3)C1)C2 | -0.801% (inactive)

Compound | activation (protection from cell death)
Oc1ccc(/C=N/Nc2ccc(C(F)(F)F)cn2)cc1O | 30.8% (inactive)
COC(=O)CCNC(=O)c1ccc2[nH]c(C)c(C)c2c1 | -0.237% (inactive)
COc1ccc(Cl)cc1NC(=O)[C@@H]1CCCN1C(=O)c1cccs1 | 2.67% (inactive)
CN(C(=O)COc1ncnc2c1cnn2-c1ccccc1)C1CCCCC1 | -0.83% (inactive)
CCc1ccc(C2C(C#N)=C(N)N(N3CCOCC3)C3=C2C(=O)CC(C)(C)C3)s1 (stereo unspecified) | 0.137% (inactive)
COc1ccc(-n2c(SC)nc(O)cc2=O)cc1 | 0.231% (inactive)
O=C(Nn1cnc2ccccc2c1=O)c1ccc([N+](=O)[O-])cc1Cl | -1.3% (inactive)
COc1cc(OC)cc(C(=O)NC2CCN(C(=O)N3c4ccccc4Sc4ccccc43)CC2)c1 | -2.58% (inactive)
COC(=O)c1ccc(NC(=O)CSc2nncc3ccc(OC)c(OC)c23)cc1 | -0.335% (inactive)
CCn1c2ccccc2c2cc(CC(N)=O)ccc21 | -1.12% (inactive)
O=C(CCCOc1ccc(Cl)cc1Cl)NNC(=O)C1CCC1 | 3.99% (inactive)
Cc1cc(C(=O)OCC(=O)Nc2ccc(F)c(F)c2)c(C)o1 | 3.31% (inactive)
Cc1nc(N2CCOCC2)sc1C(=O)NN | 0.605% (inactive)
CC(C)Cc1ccc(C(C)C(=N)N)cc1 (stereo unspecified) | 0.316% (inactive)
O=C(NC(=S)Nc1cccc(-c2ccc(CO)o2)c1)c1cccs1 | -0.171% (inactive)
C=CCNC(=O)c1cc2nc(C3CC3)cc(C(F)F)n2n1 | 0.00242% (inactive)
O=S(=O)([N-]c1nc2ccccc2nc1-[n+]1ccc(Cc2ccccc2)cc1)c1ccc(Br)s1 | -3.84% (inactive)
CC1CCc2c(nc3ncnn3c2Nc2ccc(OC(F)(F)F)cc2)C1 (stereo unspecified) | -5.14% (inactive)
COc1ccc(Br)cc1C(=O)Nc1cccc(C)c1C | 0.986% (inactive)
CCN(CC(=O)Nc1cccc(S(N)(=O)=O)c1)Cc1nc2ccccc2c(=O)[nH]1 | 2.32% (inactive)
Cc1ccc(O)c(-c2cc(C(=O)NCc3ccccc3)[nH]n2)c1 | -18.4% (inactive)
COc1cccc(C2c3[nH]c4ccccc4c3CCN2Cc2cccc(C)n2)c1 (stereo unspecified) | 0.616% (inactive)
CC(C)N(C(=O)Cn1cc(SCC(=O)N2CCCC2)c2ccccc21)C(C)C | 1.35% (inactive)
Cc1ccc(C(=O)/C=C/Nc2ccc(S(=O)(=O)Nc3onc(C)c3C)cc2)cc1 | 1.49% (inactive)

Compound | activation (protection from cell death)
CC(C)(C)C(=O)N1CCC[C@@]1(CO)C(=O)O | 1.03% (inactive)
CCn1cc(C(=O)Nc2cc(C)ccc2C)c(=O)c2ccc(C)nc21 | 0.491% (inactive)
C/C(=N\N=C(N)N)c1ccc(Cl)cc1 | 2.76% (inactive)
COc1ccc(OCc2cn3c(C)cc(C)nc3n2)cc1 | 1.17% (inactive)
CCc1cccc(CC)c1NC(=O)COc1ccccc1C(=O)c1cc(C#N)c(=O)n(C2CCCCC2)c1 | 1.06% (inactive)
CCOC(=O)C1=NN(c2ccc(Cl)cc2)/C(=C/C2=NCCc3cc(OC)c(OC)cc32)S1 | -2.32% (inactive)
Cc1ccc(N2C(=O)SC(N(CC(=O)O)c3ccc(C)cc3)C2=O)cc1 (stereo unspecified) | 0.355% (inactive)
CC(C)CCN1NC2(CCC(C)CC2)NC1=S (stereo unspecified) | -1.55% (inactive)
O=C1CC(NNc2ccccc2)C(=O)N1c1cccc(Cl)c1 (stereo unspecified) | -2.98% (inactive)
Clc1ncn(CCOc2ccccc2)c1Cl | 3.48% (inactive)
O=C(Nc1ccn(Cc2ccccc2)n1)c1cccc(F)c1 | 3.16% (inactive)
Cc1cccc(C(=O)N2CCc3c([nH]c4ccccc34)C2CC(C)C)n1 (stereo unspecified) | 1.18% (inactive)
Cc1ccc(C2NC(=S)NC3=C2N2CCC3CC2)cc1 (stereo unspecified) | 1.6% (inactive)
CCNc1ccc(C(=O)OCC(=O)N2c3ccccc3NC(=O)C2(C)C)cc1[N+](=O)[O-] | 1.58% (inactive)
COc1ccc(NC(=S)N2N=CCC2c2ccccc2)cc1 (stereo unspecified) | 87.5% (active)
C/C(CCc1ccccc1)=N\NC(=O)c1ccc(CN2CCOCC2)cc1 | 0.488% (inactive)
CN(C)/C=C/C(=O)c1cnc2sccn2c1=O | -0.24% (inactive)
Cc1nc2ccccc2nc(=O)c1NNc1ccc([N+](=O)[O-])cc1 | 3.59% (inactive)
Cc1c(CN2CCCCC2)c(O)n(CCO)c(=O)c1C#N | -0.121% (inactive)
Cc1ccc(S(=O)(=O)N(C)C)cc1NC(=O)COC(=O)c1c(C)noc1C | 0.89% (inactive)
Cc1nc(-c2ccccc2)cn2c1nc1ccccc12 | 0.981% (inactive)
CCOc1ccc(NC(=O)C2CC(=O)N=C(N)S2)cc1 (stereo unspecified) | 0.442% (inactive)
CC(=O)Nc1ccn(Cc2c(F)cccc2Cl)n1 | 88% (active)
Cc1cc(C(=O)COC(=O)C2CC2)c(C)n1-c1ccc(F)cc1 | -0.153% (inactive)
